Measurements as given in PubChem BioAssay.
Activity calls are given as the source filed them.

Columns and labels:
[1] = tested on: Plasmodium falciparum Sir2 (PF13_0152, Sir2A); assay: Plasmodium falciparum Sir2A binding compounds – biochemical, small-molecule microarray, 635 nm fluorescence, primary screen (AID 1098); conditions: fluorescence 635 nm, higher = more signal;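 note: score merges spot fluorescence intensity with its signal-to-noise ratio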
[2] = probe aDKK1 binding to arrayed compounds – biochemical, biotinylated probe, 635/667 nm fluorescence, primary screen (AID 1099); conditions: small-molecule microarray, higher = more signal;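 note: score merges 667nm spot fluorescence with signal to noise across triplicate slides; reference of the scale not given here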
[3] = probe aCHRDL2 binding to arrayed compounds – biochemical, biotinylated probe, 635/667 nm fluorescence, primary screen (AID 1100); conditions: small-molecule microarray, higher = more signal
[4] = change in splice reporter luminescence, either direction, cell-based, HEK293, spliceosome inhibition project, primary screen (AID 1101); conditions: HEK293 splicing luciferase reporter, 24 h, higher = more signal, called active from +8 up or from −8 down;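 note: HEK293 cells carrying a splicing-competent luciferase reporter gene; test concentration not given here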
[5] = target: Fibroblast growth factor 10 (Homo sapiens) (UniProt O15520); assay: compounds binding fibroblast growth factor 10 – biochemical, small-molecule microarray, 635 nm fluorescence, primary screen (AID 1102); conditions: FGF10 binding, fluorescence 635 nm, higher = more signal
Sequence of Fibroblast growth factor 10 (Homo sapiens) (O15520 whole entry, looked up): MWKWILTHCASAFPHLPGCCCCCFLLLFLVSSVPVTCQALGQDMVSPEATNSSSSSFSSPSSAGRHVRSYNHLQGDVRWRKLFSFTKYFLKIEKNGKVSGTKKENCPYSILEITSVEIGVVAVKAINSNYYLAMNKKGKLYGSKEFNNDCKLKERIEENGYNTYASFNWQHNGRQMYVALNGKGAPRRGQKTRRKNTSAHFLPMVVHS

[6] = tested on: glycogen synthase kinase-3 (GSK3A per assay name; protocol says GSK3B); assay: compounds binding glycogen synthase kinase-3 – biochemical, small-molecule microarray, 635 nm fluorescence, GSK3A, primary screen (AID 1103); conditions: fluorescence 635 nm, higher = more signal; note: the record names both GSK3A and GSK3B
[7] = target: Epidermal growth factor receptor (Homo sapiens) (UniProt P00533); assay: compounds binding epidermal growth factor receptor – biochemical, small-molecule microarray, 635 nm fluorescence, primary screen (AID 1104); conditions: EGFR binding, higher = more signal;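 note: score merges 667 nm emission intensity with spot signal to noise over triplicate slides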
Sequence of Epidermal growth factor receptor (Homo sapiens) (P00533 whole entry, looked up): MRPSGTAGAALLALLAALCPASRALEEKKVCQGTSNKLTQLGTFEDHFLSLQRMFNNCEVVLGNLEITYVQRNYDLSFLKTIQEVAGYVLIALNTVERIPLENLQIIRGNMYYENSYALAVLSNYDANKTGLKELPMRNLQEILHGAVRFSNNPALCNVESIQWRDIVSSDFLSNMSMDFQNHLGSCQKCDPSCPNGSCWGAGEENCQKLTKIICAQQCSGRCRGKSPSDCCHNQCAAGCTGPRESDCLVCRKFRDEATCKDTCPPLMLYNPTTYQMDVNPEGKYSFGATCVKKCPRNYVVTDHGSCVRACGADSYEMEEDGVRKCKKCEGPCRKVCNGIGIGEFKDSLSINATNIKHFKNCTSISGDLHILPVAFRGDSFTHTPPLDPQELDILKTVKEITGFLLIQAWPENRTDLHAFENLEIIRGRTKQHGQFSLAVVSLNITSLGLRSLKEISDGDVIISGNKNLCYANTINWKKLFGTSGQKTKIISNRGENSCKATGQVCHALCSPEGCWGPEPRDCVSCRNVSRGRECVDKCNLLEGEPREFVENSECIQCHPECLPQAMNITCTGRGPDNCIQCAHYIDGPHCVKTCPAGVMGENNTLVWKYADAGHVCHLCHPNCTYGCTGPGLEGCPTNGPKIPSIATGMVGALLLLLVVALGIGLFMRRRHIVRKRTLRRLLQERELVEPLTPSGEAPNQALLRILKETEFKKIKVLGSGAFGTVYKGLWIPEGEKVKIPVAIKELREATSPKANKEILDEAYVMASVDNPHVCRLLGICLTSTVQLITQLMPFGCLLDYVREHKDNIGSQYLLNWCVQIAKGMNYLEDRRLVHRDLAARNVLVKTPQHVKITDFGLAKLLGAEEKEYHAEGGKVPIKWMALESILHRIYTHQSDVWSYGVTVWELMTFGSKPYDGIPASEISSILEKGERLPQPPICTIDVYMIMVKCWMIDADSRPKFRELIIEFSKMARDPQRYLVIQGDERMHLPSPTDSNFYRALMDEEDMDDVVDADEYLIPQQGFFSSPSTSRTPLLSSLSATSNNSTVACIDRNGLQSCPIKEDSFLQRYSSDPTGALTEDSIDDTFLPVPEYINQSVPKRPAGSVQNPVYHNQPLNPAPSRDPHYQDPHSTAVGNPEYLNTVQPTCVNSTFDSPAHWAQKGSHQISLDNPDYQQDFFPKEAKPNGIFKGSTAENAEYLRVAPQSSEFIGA

[8] = target: Follistatin-related protein 3 (Homo sapiens) (UniProt O95633); assay: compounds binding follistatin-related protein 3 – biochemical, small-molecule microarray, 635 nm fluorescence, primary screen (AID 1105); conditions: FSTL3 binding, higher = more signal;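 note: score merges emission near 667 nm and signal to noise per printed spot across three slides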
Sequence of Follistatin-related protein 3 (Homo sapiens) (O95633 whole entry, looked up): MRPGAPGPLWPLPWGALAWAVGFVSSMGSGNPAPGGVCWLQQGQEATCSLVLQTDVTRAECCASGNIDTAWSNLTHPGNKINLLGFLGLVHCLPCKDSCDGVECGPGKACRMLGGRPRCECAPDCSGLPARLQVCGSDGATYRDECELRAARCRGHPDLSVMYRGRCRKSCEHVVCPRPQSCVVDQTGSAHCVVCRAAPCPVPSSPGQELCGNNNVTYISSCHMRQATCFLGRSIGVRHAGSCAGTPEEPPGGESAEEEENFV

[9] = target: Dickkopf-related protein 1 (Homo sapiens) (UniProt O94907); assay: small molecules binding DKK1 protein – biochemical, small-molecule microarray, 635 nm fluorescence scan, primary screen (AID 1106); conditions: higher = more signal;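 note: score merges emission near 667 nm with signal to noise over three replicate slides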
Sequence of Dickkopf-related protein 1 (Homo sapiens) (O94907 whole entry, looked up): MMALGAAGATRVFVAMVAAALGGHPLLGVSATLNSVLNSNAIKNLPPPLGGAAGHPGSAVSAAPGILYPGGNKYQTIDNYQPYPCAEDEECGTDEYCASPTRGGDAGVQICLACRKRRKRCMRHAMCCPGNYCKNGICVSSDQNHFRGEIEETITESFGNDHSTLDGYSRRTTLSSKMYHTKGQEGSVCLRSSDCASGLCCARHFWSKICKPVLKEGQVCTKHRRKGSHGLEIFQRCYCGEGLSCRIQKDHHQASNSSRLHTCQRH

[10] = tested on: Inhibin beta A chain (activin A); assay: small molecules binding activin A – biochemical, small-molecule microarray, 635 nm fluorescence scan, primary screen (AID 1107); conditions: INHBA, higher = more signal;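 note: mouse activin A protein probed at 4.33 µg/mL on printed slides; score merges bound-protein fluorescence near 667 nm with spot signal-to-noise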

Compound | composite z-score [1] | composite z-score [2] | composite z-score [3] | z-score [4] | composite z-score [5] | composite z-score [6] | composite z-score [7] | composite z-score [8] | composite z-score [9] | composite z-score [10]
COc1cccc([C@H](O)Cn2cc(-c3ccc(CON=C(C)C)cc3)nn2)c1 | -0.548 | -0.122 | -0.0514 | 0.62 (inactive) | 0.155 | -0.559 | -0.392 | -0.549 | -0.115 | 0.575
C[C@H]1CC[C@H]2C(=O)O[C@H](CO)CN2[C@@H]1c1ccc(Br)cc1 | -0.233 | -0.198 | -0.372 | -0.202 (inactive) | -0.111 | -0.348 | 0.0844 | -0.378 | -0.106 | 0.829
C[C@H]1CC[C@H]2C(=O)OC(COc3ccc(C(C)(C)C)cc3)CN2[C@@H]1c1ccc(Br)cc1 (stereo not given in full) | 0.528 | -0.254 | -0.242 | -0.216 (inactive) | 0.172 | 0.364 | -0.128 | 0.58 | -0.039 | 0.451
C#CCCCON=C1[C@H]2CCn3c(=O)n([C@@H](CC)c4ccccc4)c(=O)n3[C@H]2[C@H](O)[C@@H]2O[C@H]12 | 1.1 | -0.175 | -0.317 | 6.03 (inactive) | 0.581 | -0.51 | 0.179 | 0.34 | 0.209 | 0.228
CCOC(=O)CCN1C(=O)[C@H]2[C@H]3[C@H](O)[C@H](O)CC(=NOCC(C)C)[C@@H]3CC[C@H]2C1=O | 0.816 | -0.823 | -1.74 | 0.66 (inactive) | -0.0809 | 1.06 | 0.406 | 1.04 | 1.78 | 1.28
C[C@@H]1CC[C@H]2C(=O)O[C@@H](CN=[N+]=[N-])CN2[C@H]1c1ccc(Br)cc1 | 0.584 | 0.0195 | -0.669 | 0.659 (inactive) | 0.382 | 0.636 | 0.343 | 0.345 | 0.857 | 0.455
O=C1C[C@@H](O)[C@@H](O)[C@@H]2[C@@H]3C(=O)N(C4CCCCC4)C(=O)[C@@H]3CC[C@@H]12 | 0.607 | -0.28 | -0.504 | 0.602 (inactive) | 1.11 | 0.235 | 0.613 | 0.59 | 0.555 | -0.156
O=C1[C@H]2[C@H]3[C@H](O)[C@H](O)CC(=NOCc4ccccc4)[C@@H]3CC[C@H]2C(=O)N1c1cccc(Oc2ccccc2)c1 | 1.03 | -0.173 | -0.186 | -0.055 (inactive) | 0.485 | 0.38 | 0.201 | 0.48 | 0.0072 | -0.202
C[C@@H](c1ccccc1)N1C(=O)[C@H]2[C@H]3[C@H](O)[C@H](O)CC(=NOCc4ccccc4)[C@@H]3CC[C@H]2C1=O | -0.139 | 1.19 | 1.31 | 0.36 (inactive) | -0.222 | -0.187 | -0.169 | -0.909 | -1 | 0.549
CCOC(=O)[C@H](Cc1ccccc1)NC(=O)CCC1CC(OC(=O)NCCc2ccc(F)cc2)CC2(CCCC(COC(=O)NCCC(C)C)O2)O1 (stereo not given in full) | 1.16 | -0.226 | -0.415 | -0.0793 (inactive) | 0.52 | 1.01 | 0.396 | 1.18 | 0.648 | 0.0186
COC(=O)CC=C[C@@H](C)[C@@H](C=NOC[C@@H](C)[C@H](OCc1ccccc1)C(C)C)OC | 0.161 | -0.325 | -0.208 | -0.201 (inactive) | 0.286 | 0.103 | 0.146 | 0.102 | 0.426 | -0.283
CC(C)(C)N1C(=O)[C@H]2[C@H]3[C@H](O)[C@H](O)CC(=NOC[C@@H](O)COCc4ccco4)[C@H]3CC[C@H]2C1=O | 0.732 | 0.486 | 0.708 | 1.13 (inactive) | 0.207 | -0.274 | -0.284 | -0.28 | -0.0956 | 0.0091
C[C@H]1C=CCC(=O)OC[C@H](C)C(=O)N2CCC[C@H]2C(=O)OC1 | 1.01 | -0.235 | -1.53 | -0.0436 (inactive) | 1.47 | 1.29 | 1.73 | 1.48 | 2.11 | -0.626
O=C1[C@H]2[C@H]3[C@H](O)[C@H](O)CC(=NOC[C@@H](O)COCc4ccco4)[C@@H]3CC[C@H]2C(=O)N1C1CCCCC1 | 0.225 | -0.401 | -1.26 | 0.76 (inactive) | -0.102 | 1.04 | 0.783 | 1.36 | 1.46 | 1.23
CCOC(=O)NN=C1C[C@@H](O)[C@@H](O)[C@@H]2[C@@H]3C(=O)N(CC)C(=O)[C@@H]3CC[C@H]12 | -0.04 | -0.115 | -0.254 | -0.322 (inactive) | 0.125 | -0.256 | 0.283 | -0.188 | 0.191 | -0.145
CC(CCC(=O)OC[C@H]1O[C@H](C#Cc2ccccc2)C=C[C@@H]1Oc1ccc(C)cc1)=NOC[C@@H](C)[C@H](OCc1ccccc1)C(C)C | -1.11 | -0.247 | -0.506 | 0.371 (inactive) | -0.434 | -1.3 | -1.05 | -1.09 | -0.613 | 0.211
COc1ccc2c(c1)O[C@@H](c1cccc(C(F)(F)F)c1)[C@H](O)C2=O | 0.0008 | -0.14 | -0.324 | -0.912 (inactive) | 0.213 | 0.39 | 0.349 | 0.416 | 0.356 | 0.149
